Source: ChEMBL document CHEMBL1157539, “Thousands of chemical starting points for antimalarial lead identification” (Nature, 2010)

test system: Plasmodium falciparum; experiment: GSK_TCMDC: Inhibition of Plasmodium falciparum Dd2 in whole red blood cells, using parasite LDH activity as an index of growth. Test compounds present at 2uM; assay type: functional

Q: For `COc1ccc(Nc2nc(N/N=C/c3ccc(O)cc3)nc(Nc3ccc([N+](=O)[O-])cc3)n2)cc1`, which Inhibition is on record?
A: Its Inhibition is 16%.

Q: Which Inhibition does the source give for `Cc1[nH]c(C)c(-c2ccc(OCc3cccc(C(F)(F)F)c3)nc2)c(=O)c1Br` here?
A: The Inhibition was 97%.

Q: With `Cc1cc(CN2CCC(N3CC(c4ccccc4)(c4ccccc4)OCC3=O)C2)ccc1O.O=C(O)C(F)(F)F` (stereo not drawn) as the compound, how does the Inhibition read?
A: The Inhibition was 52%.

Q: How did the Inhibition turn out when `c1ccc(Oc2ccc(Nc3ccnc4cc(-c5cccc(CNCCN6CCOCC6)c5)ccc34)cc2)cc1` was run?
A: Its Inhibition is 98%.

Q: `O=C(Cc1c[nH]cn1)Nc1ccc(-c2ccc(-c3nc4ccccc4[nH]3)s2)cc1` was tested. Which Inhibition did it give?
A: The Inhibition was 34%.

Q: Which Inhibition does the source give for `O=C(O)C(F)(F)F.Oc1ccc(CCNc2nc(NCCCOc3cc(CN4CCCCC4)ccc3F)nc(N3CCNCC3)n2)cc1` here?
A: Its Inhibition is 0%.

Q: How did the Inhibition turn out when `CCNC(=O)Nc1ccc(-c2ccc(-c3nc4cccc(C)c4[nH]3)s2)cc1` was run?
A: The Inhibition was 13%.

Q: For `CCCCNC[C@@H](O)[C@H](Cc1ccccc1)NC(=O)c1cc2c3c(c1)c(CC)cn3CCS(=O)(=O)N2C.O=CO`, which Inhibition is on record?
A: Its Inhibition is 98%.

Q: Which Inhibition does the source give for `CN1CCN(c2ccnc3ccc(NC(=O)Cc4ccc(OCc5ccccc5)cc4)cc23)CC1` here?
A: The Inhibition was 89%.

Q: How did the Inhibition turn out when `COc1ccccc1CCNc1nc(C)cc(N[C@@H](CC(C)C)C(=O)NCc2cccc(F)c2)n1.O=C(O)C(F)(F)F` was run?
A: Its Inhibition is 79%.

Q: With `O=C(/C=C/c1ccc(Cl)c(Cl)c1)NCCCCCN1CCCN(C(=O)Nc2cc(Cl)cc(Cl)c2)CC1` as the compound, how does the Inhibition read?
A: The Inhibition was 4%.

Q: `Cc1cc(O)nc(NC(=N)NOCc2ccccc2)n1` was tested. Which Inhibition did it give?
A: Its Inhibition is 1%.

Q: How did the Inhibition turn out when `CCN(CC)CCN(Cc1ccc(-c2ccc(C(F)(F)F)cc2)nc1)C(=O)Cn1cc(Cc2cnn(C)c2)c(=O)n2nc(-c3ccccc3)cc12.O=C(O)C(O)C(O)C(=O)O` was run?
A: Its Inhibition is 95%.

test system: HepG2; experiment: GSK_TCMDC: Percent inhibition of human HepG2 cell line. Test compounds present at 10uM.; assay type: functional

Q: Which Inhibition does the source give for `Cc1ccn2c(C(=O)N3CCN(c4cccc5c4nc(-c4ccoc4)n5Cc4ccccn4)CC3)c(C)nc2c1` here?
A: The Inhibition was 2%.

Q: With `C=CCc1ccccc1OCC(O)CN(C1CCCCC1)C1CCCCC1.Cl` (stereo not drawn) as the compound, how does the Inhibition read?
A: The Inhibition was 50%.

Q: `COc1cc(COc2c(C)nc(N)nc2N)cc(OC)c1OC.Cl` was tested. Which Inhibition did it give?
A: Its Inhibition is 7%.

Q: With `COc1ccc(Nc2nccc(N3CCC(NC(=O)Nc4ccc5c(c4)OCO5)C3)n2)cc1` (stereo not drawn) as the compound, how does the Inhibition read?
A: Its Inhibition is 27%.

Q: How did the Inhibition turn out when `CCCCCCCCCN(CCC)C(=O)[C@@H]1OC(C(=O)OC(c2ccccc2)c2ccccc2)=C[C@H](NC(=O)OC(C)(C)C)[C@H]1NC(C)=O` was run?
A: Its Inhibition is 0%.

Q: Which Inhibition does the source give for `COc1ccccc1CCCN1C(=O)C(c2ccccc2)(c2ccccc2)N=C1N.O=C(O)C(F)(F)F` here?
A: The Inhibition was 49%.

Q: Which Inhibition does the source give for `Cl.NC(=O)c1sc(-n2cnc3ccc(OCC4CCNCC4)cc32)cc1OCc1ccccc1C(F)(F)F` here?
A: Its Inhibition is 18%.

Q: For `O=C(Nc1cccc(OC2CCN(Cc3ccccc3)CC2)c1)c1ccc([N+](=O)[O-])cc1.O=C(O)C(F)(F)F`, which Inhibition is on record?
A: The Inhibition was 6%.

Q: How did the Inhibition turn out when `COc1ccccc1CCN1CCC(CN(C)Cc2ccc(O)c(Cl)c2)CC1` was run?
A: The Inhibition was 19%.

Q: For `COc1ccc2nccc([C@@H](O)CN3CCC(NC(=O)/C=C/c4cc(F)cc(Br)c4)CC3)c2c1`, which Inhibition is on record?
A: Its Inhibition is 24%.

Q: For `O=C(/C=C/c1ccc(Cl)c(Cl)c1)NCCCCCCN1CCCN(C(=O)Nc2ccc(F)c(Cl)c2)CC1`, which Inhibition is on record?
A: Its Inhibition is 30%.

Q: With `CCN(CCO)CCc1cccc(Nc2nccc(-c3c(-c4ccc(NC(=O)N(CC)CC)cc4)nn4ccccc34)n2)c1.Cl` as the compound, how does the Inhibition read?
A: Its Inhibition is 46%.

Q: For `COc1ccc(Cl)cc1C(=O)Nc1ccc(-c2nc3ccccc3[nH]2)cc1`, which Inhibition is on record?
A: The Inhibition was 42%.

Q: Which Inhibition does the source give for `CCCc1cc(Cc2cnc(N)nc2N)cc2c1OC(C)C2C.Cl` (stereo not drawn) here?
A: The Inhibition was 32%.

Q: How did the Inhibition turn out when `CCCCCCN1CCCN(Cc2cccc(NC(=O)c3cc4ccccc4s3)c2)CC1.O=C(O)C(F)(F)F` was run?
A: The Inhibition was 31%.

Q: Which Inhibition does the source give for `Cc1ccc(C)c(CN2CCC(CNC(=O)c3cc4ccc5cccnc5c4[nH]3)CC2)c1` here?
A: The Inhibition was 25%.

Q: How did the Inhibition turn out when `COc1ccc2nccc(NC(=O)C3(O)CCC(NCc4ncc5c(c4Cl)OCCO5)CC3)c2n1.Cl` (stereo not drawn) was run?
A: The Inhibition was 21%.

Q: How did the Inhibition turn out when `Cc1cnc(NCCc2ccc(F)cc2)nc1NCCC(=O)Nc1ccccc1.O=C(O)C(F)(F)F` was run?
A: Its Inhibition is 3%.

Q: Which Inhibition does the source give for `CCN(CCNC(=O)Nc1cc(C(F)(F)F)cc(C(F)(F)F)c1)c1cccc(C)c1` here?
A: The Inhibition was 0%.

Q: For `NC1=NC2(CCCCC2)N(OCCCCCCN2C(=O)c3ccccc3C2=O)C(N)=N1`, which Inhibition is on record?
A: Its Inhibition is 20%.

Q: Which Inhibition does the source give for `CC1CCN(C(=O)CSc2nc(-c3ccc(C(C)C)cc3)no2)CC1` here?
A: The Inhibition was 0%.

Q: How did the Inhibition turn out when `Cc1cccc2nc(-c3ccc(-c4cccc(CNCCCN5CCCC5=O)c4)s3)[nH]c12.O=C(O)C(F)(F)F` was run?
A: Its Inhibition is 14%.

Q: Which Inhibition does the source give for `Cl.Fc1cc(Cl)ccc1Nc1ccnc2cc(-c3ccc(CN4CCNCC4)o3)ccc12` here?
A: Its Inhibition is 16%.

Q: With `Cc1cc(-c2ccc3c(c2)CCN(CCC2CCC(NC(=O)/C=C/c4ccc(F)cc4)CC2)CC3)on1.Cl` (stereo not drawn) as the compound, how does the Inhibition read?
A: Its Inhibition is 29%.

Q: How did the Inhibition turn out when `Cc1cccc2nc(-c3ccc(-c4ccc(NC(=O)NCc5ccc(F)cc5)cc4)cc3)[nH]c12` was run?
A: The Inhibition was 70%.

Q: `CCC(CO)NCC(O)Cn1c2ccc(Br)cc2c2cc(Br)ccc21` (stereo not drawn) was tested. Which Inhibition did it give?
A: Its Inhibition is 18%.

Q: Which Inhibition does the source give for `Cc1ccc(S(=O)(=O)N2CCCN(C(=O)c3cc(-c4ccccc4)[nH]n3)CC2)cc1` here?
A: Its Inhibition is 11%.

Q: Which Inhibition does the source give for `COc1ccc(Nc2nc(N/N=C/c3ccc(O)cc3)nc(Nc3ccc([N+](=O)[O-])cc3)n2)cc1` here?
A: The Inhibition was 0%.

Q: For `Cc1[nH]c(C)c(-c2ccc(OCc3cccc(C(F)(F)F)c3)nc2)c(=O)c1Br`, which Inhibition is on record?
A: The Inhibition was 37%.

Q: For `Cc1cc(CN2CCC(N3CC(c4ccccc4)(c4ccccc4)OCC3=O)C2)ccc1O.O=C(O)C(F)(F)F` (stereo not drawn), which Inhibition is on record?
A: The Inhibition was 3%.

Q: `c1ccc(Oc2ccc(Nc3ccnc4cc(-c5cccc(CNCCN6CCOCC6)c5)ccc34)cc2)cc1` was tested. Which Inhibition did it give?
A: Its Inhibition is 12%.

Q: `O=C(Cc1c[nH]cn1)Nc1ccc(-c2ccc(-c3nc4ccccc4[nH]3)s2)cc1` was tested. Which Inhibition did it give?
A: The Inhibition was 44%.

Q: How did the Inhibition turn out when `O=C(O)C(F)(F)F.Oc1ccc(CCNc2nc(NCCCOc3cc(CN4CCCCC4)ccc3F)nc(N3CCNCC3)n2)cc1` was run?
A: Its Inhibition is 30%.

Q: For `CCNC(=O)Nc1ccc(-c2ccc(-c3nc4cccc(C)c4[nH]3)s2)cc1`, which Inhibition is on record?
A: Its Inhibition is 18%.

Q: `CCCCNC[C@@H](O)[C@H](Cc1ccccc1)NC(=O)c1cc2c3c(c1)c(CC)cn3CCS(=O)(=O)N2C.O=CO` was tested. Which Inhibition did it give?
A: The Inhibition was 0%.

Q: `CN1CCN(c2ccnc3ccc(NC(=O)Cc4ccc(OCc5ccccc5)cc4)cc23)CC1` was tested. Which Inhibition did it give?
A: The Inhibition was 6%.

Q: How did the Inhibition turn out when `COc1ccccc1CCNc1nc(C)cc(N[C@@H](CC(C)C)C(=O)NCc2cccc(F)c2)n1.O=C(O)C(F)(F)F` was run?
A: Its Inhibition is 20%.

Q: With `O=C(/C=C/c1ccc(Cl)c(Cl)c1)NCCCCCN1CCCN(C(=O)Nc2cc(Cl)cc(Cl)c2)CC1` as the compound, how does the Inhibition read?
A: Its Inhibition is 53%.

Q: For `Cc1cc(O)nc(NC(=N)NOCc2ccccc2)n1`, which Inhibition is on record?
A: The Inhibition was 0%.

Q: With `CCN(CC)CCN(Cc1ccc(-c2ccc(C(F)(F)F)cc2)nc1)C(=O)Cn1cc(Cc2cnn(C)c2)c(=O)n2nc(-c3ccccc3)cc12.O=C(O)C(O)C(O)C(=O)O` as the compound, how does the Inhibition read?
A: Its Inhibition is 35%.
